Measurements taken from PubChem BioAssay (NCI).
Compounds without any hit were thinned out: in the full panel of roughly 79,000, 15% have a hit. Active and inactive are the calls of the source. Rule as the data show it: active = growth inhibition above about 70%; inactive = the rest.

What was measured:
[1] = NCI Yeast Anticancer Drug Screen. Data for the rad50 strain (AID 155);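 also: 0% = growth of vehicle-only cultures of the same strain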; conditions: S. cerevisiae rad50 strain growth inhibition, hits give high values
Procedure, shortened: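 Genetically altered yeast (DNA repair pathway); compound treatment; growth inhibition vs vehicle ctrl.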

[2] = NCI Yeast Anticancer Drug Screen. Data for the mec2-1 strain (AID 157); conditions: S. cerevisiae mec2-1 strain, hits give high values
Procedure, shortened: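 Vehicle-treated cultures served as reference for growth inhibition of compound-exposed mec2-1 yeast.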

[3] = NCI Yeast Anticancer Drug Screen. Data for the sgs1 mgt1 strain (AID 161);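 also: 0% = growth of cultures given vehicle only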; conditions: S. cerevisiae sgs1 mgt1 strain, hits give high values
Procedure, shortened: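 Mutant yeast exposed to compound; growth scored against vehicle-only wells.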

[4] = NCI Yeast Anticancer Drug Screen. Data for the cln2 rad14 strain (AID 165);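 also: 0% = growth equal to vehicle treated cultures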; conditions: S. cerevisiae cln2 rad14 strain, hits give high values
Procedure, shortened: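 Each compound was tested on cln2 rad14 yeast. Inhibition of growth was calculated against vehicle-exposed controls.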

[5] = NCI Yeast Anticancer Drug Screen. Data for the bub3 strain (AID 167); conditions: S. cerevisiae bub3 mutant strain, hits give high values
Procedure, shortened: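 Yeast carrying a defined mutation is treated with each compound, and growth is compared with that of vehicle-exposed cells to give inhibition.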

[6] = NCI Yeast Anticancer Drug Screen. Data for the mlh1 rad18 strain (AID 175); conditions: S. cerevisiae mlh1 rad18 strain growth inhibition, hits give high values
Procedure, shortened: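 Vehicle-treated cultures served as the reference for growth inhibition in a yeast strain carrying DNA damage repair alterations exposed to each compound.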

[7] = at 5.0 µM (retest, dose inferred, filed as 0.5)
[8] = at 50.0 µM (retest, dose inferred, filed as 5.0)

Measured: growth inhibition

Nc1nccc(NCCCCCCNc2ccnc(N)n2)n1
inactive: [1]; [7] 16% | [1]; [8] 41% | [1]; at 50.0 µM 43.2% | [2]; [7] 13% | [2]; [8] 19% | [2]; at 50.0 µM 41.6% | [3]; [7] 8% | [3]; [8] 36% | [4]; [7] 17% | [4]; [8] 21% | [4]; at 50.0 µM 52% | [5]; [7] 9% | [5]; [8] 33% | [5]; at 50.0 µM 48% | [6]; [7] 17% | [6]; [8] 60% | [6]; at 50.0 µM 57.2%
active: [3]; at 50.0 µM 80%

c1ccc(/C(=N\Nc2nc3ccccc3s2)c2ccccn2)cc1
inactive: [1]; [7] 0% | [2]; [7] 9% | [3]; [7] -6% | [4]; [7] -17% | [5]; [7] -6% | [6]; [7] 11%
active: [1]; [8] 88% | [1]; at 50.0 µM 71.7% | [2]; [8] 79% | [2]; at 50.0 µM 73.5% | [3]; [8] 90% | [3]; at 50.0 µM 75.4% | [4]; [8] 75% | [4]; at 50.0 µM 79.7% | [5]; [8] 87% | [5]; at 50.0 µM 78.7% | [6]; [8] 89% | [6]; at 50.0 µM 81.3%

CCOC(=O)/C(=C/c1ccccn1)C(=O)c1ccccc1
active: [1]; [8] 85% | [1]; at 50.0 µM 85.8% | [2]; [8] 93% | [2]; at 50.0 µM 85.7% | [3]; [8] 85% | [3]; at 50.0 µM 84.8% | [4]; [8] 85% | [4]; at 50.0 µM 76.7% | [5]; [8] 96% | [5]; at 50.0 µM 88.7% | [6]; [8] 94% | [6]; at 50.0 µM 79.6%
inactive: [1]; [7] 19% | [2]; [7] 18% | [3]; [7] 17% | [4]; [7] 39% | [5]; [7] 67% | [6]; [7] 53%

COc1cc(C(c2cc3c(cc2O)OCO3)N2CCCCC2)cc(OC)c1OC (stereo not given)
inactive: [1]; [7] -4% | [1]; [8] 13% | [1]; at 50.0 µM 25% | [2]; [7] 0% | [2]; [8] 20% | [2]; at 50.0 µM 34.6% | [3]; [7] -5% | [3]; [8] -33% | [3]; at 50.0 µM 21.8% | [4]; [7] -6% | [4]; [8] -3% | [4]; at 50.0 µM 67.5% | [5]; [7] -1% | [5]; [8] 4% | [5]; at 50.0 µM 31.6% | [6]; [7] -6% | [6]; [8] 6% | [6]; at 50.0 µM 62.6%

C/C=C1\SC(=S)NC1=O
active: [1]; [8] 99% | [1]; at 50.0 µM 98.8% | [2]; [8] 99% | [2]; at 50.0 µM 98.8% | [3]; [8] 98% | [3]; at 50.0 µM 99.2% | [4]; [8] 98% | [4]; at 50.0 µM 95.9% | [5]; [8] 98% | [5]; at 50.0 µM 98% | [6]; [8] 99% | [6]; at 50.0 µM 99.3%
inactive: [1]; [7] 25% | [2]; [7] 11% | [3]; [7] 22% | [4]; [7] 6% | [5]; [7] 9% | [6]; [7] 36%

Cn1cc(C2=CC(=O)C=CC2=O)c2ccccc21
inactive: [1]; [7] 0% | [2]; [7] 8% | [3]; [7] 4% | [4]; [7] -2% | [5]; [7] -4% | [6]; [7] 2%
active: [1]; [8] 97% | [1]; at 50.0 µM 98.1% | [2]; [8] 99% | [2]; at 50.0 µM 98.6% | [3]; [8] 98% | [3]; at 50.0 µM 98.8% | [4]; [8] 98% | [4]; at 50.0 µM 98.2% | [5]; [8] 97% | [5]; at 50.0 µM 98.2% | [6]; [8] 98% | [6]; at 50.0 µM 98.5%

Cc1cccc(C)c1N1C(=O)C2Nc3ccccc3SC2C1=O (stereo not given)
active: [1]; [8] 93% | [1]; at 50.0 µM 98.5% | [2]; [8] 94% | [2]; at 50.0 µM 98.7% | [3]; [8] 96% | [3]; at 50.0 µM 98.4% | [4]; [8] 90% | [4]; at 50.0 µM 95.8% | [5]; [8] 94% | [5]; at 50.0 µM 98.3% | [6]; [8] 95% | [6]; at 50.0 µM 98.5%
inactive: [1]; [7] 7% | [2]; [7] -1% | [3]; [7] 3% | [4]; [7] 2% | [5]; [7] 1% | [6]; [7] 11%

CCOCCC(=O)NNc1ccccc1
inactive: [1]; [7] 7% | [1]; [8] 43% | [1]; at 50.0 µM 26.2% | [2]; [7] 0% | [2]; [8] 36% | [2]; at 50.0 µM 6% | [3]; [7] 6% | [3]; [8] 41% | [3]; at 50.0 µM 42.2% | [4]; [7] 5% | [4]; [8] 56% | [4]; at 50.0 µM 56.8% | [5]; [7] 8% | [5]; at 50.0 µM 42.9% | [6]; [7] 19% | [6]; at 50.0 µM 58%
active: [5]; [8] 83% | [6]; [8] 80%

Cc1c(N)cc(I)cc1[N+](=O)[O-]
inactive: [1]; [7] 2% | [1]; [8] 12% | [1]; at 50.0 µM -4.65% | [2]; [7] 9% | [2]; [8] 7% | [2]; at 50.0 µM 4.2% | [3]; [7] 0% | [3]; [8] 63% | [3]; at 50.0 µM 12.8% | [4]; [7] 6% | [4]; [8] -11% | [4]; at 50.0 µM -32.7% | [5]; [7] -8% | [5]; [8] 2% | [5]; at 50.0 µM 56.8% | [6]; [7] -5% | [6]; [8] 10% | [6]; at 50.0 µM 13.8%

O=C(O)/C=C/c1ccc([N+](=O)[O-])o1
inactive: [1]; [7] 12% | [1]; [8] 50% | [2]; [7] 5% | [2]; [8] 38% | [3]; [7] 9% | [3]; [8] 67% | [4]; [7] -3% | [4]; [8] 38% | [4]; at 50.0 µM 62.4% | [5]; [7] 4% | [5]; [8] 42% | [6]; [7] 11%
active: [1]; at 50.0 µM 87.4% | [2]; at 50.0 µM 80% | [3]; at 50.0 µM 90% | [5]; at 50.0 µM 76% | [6]; [8] 81% | [6]; at 50.0 µM 93.2%
